# Test results from PubChem BioAssay (EPA / NIEHS).
# Active and inactive are the calls of the source. Rule for the calls: active = hit-call score of the fitted dose curve at least 0.9, where 1 is the maximum; inactive = score below 0.9.
# Columns and labels:
# [1] = read-out: TIMP metallopeptidase inhibitor 1 (TIMP1), TIMP1 (gene 7076); experiment: BSK_hDFCGF_TIMP1: BioMAP Diversity Plus: hDFCGF Assay for TIMP metallopeptidase inhibitor 1 (TIMP1) Biomarker Activity (AID 2283062); conditions: primary human foreskin fibroblasts; actives raise or lower the signal
# Procedure, shortened: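 Fibroblasts from human foreskin are treated with test chemical and harvested at 24 h. TIMP-1 is quantified by ELISA, and gain or loss of signal is scored against DMSO.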
# [2] = read-out: Monokine induced gamma interferon (MIG), CXCL9 (gene 4283); experiment: BSK_hDFCGF_MIG: BioMAP Diversity Plus: hDFCGF Assay for Monokine induced gamma interferon (MIG) Biomarker Activity (AID 2283063); conditions: primary human foreskin fibroblasts; actives raise or lower the signal
# Procedure, shortened: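 MIG signal, determined by ELISA, reflects 24 h chemical exposure of human skin primary fibroblasts. DMSO serves as negative control and baseline.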
# [3] = read-out: Matrix Metallopeptidase 1 (MMP1), MMP1 (gene 4312); experiment: BSK_hDFCGF_MMP1: BioMAP Diversity Plus: hDFCGF Assay for Matrix Metallopeptidase 1 (MMP1) Biomarker Activity (AID 2283064); conditions: primary human foreskin fibroblasts; actives raise or lower the signal
# Procedure, shortened: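 hDFCGF primary fibroblasts (human foreskin); chemical added; 24 h; MMP1 by ELISA; bidirectional fit vs DMSO.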
# [4] = read-out: Vascular cell adhesion molecule 1 (VCAM1), VCAM1 (gene 7412); experiment: BSK_hDFCGF_VCAM1: BioMAP Diversity Plus: hDFCGF Assay for Vascular cell adhesion molecule 1 (VCAM1) Biomarker Activity (AID 2283065); conditions: primary human foreskin fibroblasts; actives raise or lower the signal;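 for AC50: VCAM-1 protein level quantified by ELISA after 24 h chemical exposure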
# Procedure, shortened: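 Cells are dosed, cultured for 24 h, then VCAM-1 is quantified by ELISA; signal increases and decreases are both fitted relative to DMSO.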
# [5] = read-out: Plasminogen activator inhibitor-1 (PAI1), SERPINE1 (gene 5054); experiment: BSK_hDFCGF_PAI1: BioMAP Diversity Plus: hDFCGF Assay for Plasminogen activator inhibitor-1 (PAI1) Biomarker Activity (AID 2283066); conditions: primary human foreskin fibroblasts; actives raise or lower the signal
# Procedure, shortened: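 PAI-1 levels, determined by ELISA, served as the endpoint in human foreskin fibroblast cultures exposed to compound for 24 h, with DMSO as baseline.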
# [6] = read-out: Intercellular Adhesion Molecule 1 (ICAM1), ICAM1 (gene 3383); experiment: BSK_KF3CT_ICAM1: BioMAP Diversity Plus: KF3CT Assay for Intercellular Adhesion Molecule 1 (ICAM1) Biomarker Activity (AID 2283067); conditions: primary human keratinocytes with fibroblasts; actives raise or lower the signal
# Procedure, shortened: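 Dose the keratinocyte/fibroblast co-culture, wait 24 h, measure ICAM-1 by ELISA, then fit increases or decreases against DMSO. Cytotoxicity is checked in parallel cultures by SRB total-protein staining.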
# [7] = read-out: Interferon-gamma inducible Protein 10 (IP10), CXCL10 (gene 3627); experiment: BSK_KF3CT_IP10: BioMAP Diversity Plus: KF3CT Assay for Interferon-gamma inducible Protein 10 (IP10) Biomarker Activity (AID 2283068); conditions: primary human keratinocytes with fibroblasts; actives raise or lower the signal
# Procedure, shortened: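 Human keratinocyte plus foreskin fibroblast primary co-culture exposed to test chemical for 24 h; IP-10 measured by ELISA. Concentration-response fitted bidirectionally against DMSO control as baseline.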
# [8] = BSK_KF3CT_SRB: Viability Assessment in the BioMAP Diversity Plus: KF3CT Assay (AID 2283069); conditions: primary human keratinocytes with fibroblasts;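 note: total protein by sulforhodamine B staining as a cytotoxicity measure; read 24 h after compound addition; fitted for both signal gain and loss against DMSO baseline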
# Procedure, shortened: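 Keratinocytes co-cultured with foreskin fibroblasts (human primary); chemical added, 24 h; fix 10% TCA, stain 0.1% SRB, A560. Bidirectional fit vs DMSO.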
# [9] = read-out: Interleukin-1 alpha (IL1a), IL1A (gene 3552); experiment: BSK_KF3CT_IL1a: BioMAP Diversity Plus: KF3CT Assay for Interleukin-1 alpha (IL1a) Biomarker Activity (AID 2283070); conditions: primary human keratinocytes with fibroblasts; actives raise or lower the signal
# Procedure, shortened: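 Chemicals were dosed onto co-cultured human keratinocytes and foreskin fibroblasts, IL-1a was quantified by ELISA at 24 h, and activity was fitted in both directions relative to DMSO controls.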
# [10] = read-out: TIMP metallopeptidase inhibitor 2 (TIMP2), TIMP2 (gene 7077); experiment: BSK_KF3CT_TIMP2: BioMAP Diversity Plus: KF3CT Assay for TIMP metallopeptidase inhibitor 2 (TIMP2) Biomarker Activity (AID 2283071); conditions: primary human keratinocytes with fibroblasts; actives raise or lower the signal
# Procedure, shortened: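 Keratinocyte–fibroblast co-culture, 24 h exposure; TIMP-2 ELISA, DMSO-normalised bidirectional fit. Parallel SRB (0.1%, TCA-fixed, 560 nm) total-protein staining gauges cytotoxicity.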
smiles,measurement,setting,value
O=C1OC2(c3ccccc31)c1cc(I)c(O)c(I)c1Oc1c2cc(I)c(O)c1I,AC50,[1],6.04 µM (active)
same,AC50,[2],18.6 µM (active)
same,AC50,[3],7.71 µM (active)
same,AC50,[4],12 µM (active)
same,AC50,[5],5.52 µM (active)
same,AC50,[6],17.4 µM (active)
same,AC50,[7],18.4 µM (active)
same,outcome,[8],inactive
same,AC50,[9],4.82 µM (active)
same,AC50,[10],2.44 µM (active)
CCCCCc1ccc(O)cc1,AC50,[1],20 µM (active)
same,AC50,[2],31.3 µM (active)
same,AC50,[3],20 µM (active)
same,AC50,[4],15.2 µM (active)
same,AC50,[5],28.5 µM (active)
same,AC50,[6],27.6 µM (active)
same,AC50,[7],29.2 µM (active)
same,AC50,[8],12.4 µM (active)
same,AC50,[9],20 µM (active)
same,AC50,[10],10.4 µM (active)
CCCCCCCCCCCCOS(=O)(=O)O,AC50,[1],32 µM (active)
same,AC50,[2],27.7 µM (active)
same,AC50,[3],32.7 µM (active)
same,AC50,[4],29.3 µM (active)
same,AC50,[5],33.6 µM (active)
same,outcome,[6],inactive
same,AC50,[7],33.4 µM (active)
same,AC50,[8],33.7 µM (active)
same,AC50,[9],20 µM (active)
same,AC50,[10],29.3 µM (active)
Cc1cccc2c1ccc1ccccc12,outcome,[1],inactive
same,outcome,[2],inactive
same,outcome,[3],inactive
same,outcome,[4],inactive
same,outcome,[5],inactive
same,outcome,[6],inactive
same,outcome,[7],inactive
same,outcome,[8],inactive
same,outcome,[9],inactive
same,outcome,[10],inactive
C[C@]12CC[C@@H]3c4ccc(O)cc4CC[C@H]3[C@@H]1C[C@@H](O)[C@@H]2O,outcome,[1],inactive
same,outcome,[2],inactive
same,outcome,[3],inactive
same,outcome,[4],inactive
same,outcome,[5],inactive
same,outcome,[6],inactive
same,outcome,[7],inactive
same,outcome,[8],inactive
same,outcome,[9],inactive
same,outcome,[10],inactive
OCCN1CN(CCO)CN(CCO)C1,outcome,[1],inactive
same,AC50,[2],20 µM (active)
same,outcome,[3],inactive
same,AC50,[4],15.5 µM (active)
same,outcome,[5],inactive
same,AC50,[6],20 µM (active)
same,outcome,[7],inactive
same,outcome,[8],inactive
same,AC50,[9],5.9 µM (active)
same,outcome,[10],inactive
C=CC(C)(CCC=C(C)C)OC(C)=O (centres undefined),outcome,[1],inactive
same,outcome,[2],inactive
same,outcome,[3],inactive
same,outcome,[4],inactive
same,AC50,[5],29.8 µM (active)
same,outcome,[6],inactive
same,outcome,[7],inactive
same,outcome,[8],inactive
same,outcome,[9],inactive
same,AC50,[10],32 µM (active)
OCC(CO)(CBr)CBr,outcome,[1],inactive
same,outcome,[2],inactive
same,outcome,[3],inactive
same,outcome,[4],inactive
same,outcome,[5],inactive
same,outcome,[6],inactive
same,outcome,[7],inactive
same,outcome,[8],inactive
same,outcome,[9],inactive
same,outcome,[10],inactive
NC(=NCCCCCCN=C(N)/N=C(\N)Nc1ccc(Cl)cc1)/N=C(\N)Nc1ccc(Cl)cc1,AC50,[1],6.5 µM (active)
same,AC50,[3],7.45 µM (active)
same,AC50,[4],5.46 µM (active)
same,AC50,[5],3.67 µM (active)
same,AC50,[6],7.53 µM (active)
same,AC50,[7],6.16 µM (active)
same,AC50,[8],4.79 µM (active)
same,AC50,[9],4.32 µM (active)
same,AC50,[10],5.01 µM (active)
COc1cc(OC)nc(NC(=O)NS(=O)(=O)Nc2ccccc2C(=O)N(C)C)n1,outcome,[1],inactive
same,outcome,[2],inactive
same,outcome,[3],inactive
same,outcome,[4],inactive
same,outcome,[5],inactive
same,outcome,[6],inactive
same,outcome,[7],inactive
same,outcome,[8],inactive
same,outcome,[9],inactive
same,outcome,[10],inactive
CCCCC(CC)C(=O)OCCOCCOCCOCCOC(=O)C(CC)CCCC (centres undefined),outcome,[1],inactive
same,outcome,[2],inactive
same,outcome,[3],inactive
same,outcome,[4],inactive
same,outcome,[5],inactive
same,outcome,[6],inactive
same,outcome,[7],inactive
same,outcome,[8],inactive
same,outcome,[9],inactive
same,outcome,[10],inactive
O=P(O)(O)CCC(F)(F)C(F)(F)C(F)(F)C(F)(F)C(F)(F)C(F)(F)F,outcome,[1],inactive
same,outcome,[2],inactive
same,outcome,[3],inactive
same,outcome,[4],inactive
same,outcome,[5],inactive
same,outcome,[6],inactive
same,outcome,[7],inactive
same,outcome,[8],inactive
same,outcome,[9],inactive
same,outcome,[10],inactive
Cc1[nH]nc2c1N=C(c1ccccc1Cl)c1cc([N+](=O)[O-])ccc1N2,outcome,[1],inactive
same,AC50,[2],31.1 µM (active)
same,AC50,[3],2.47 µM (active)
same,outcome,[4],inactive
same,AC50,[5],5.16 µM (active)
same,outcome,[6],inactive
same,outcome,[7],inactive
same,outcome,[8],inactive
same,outcome,[9],inactive
same,outcome,[10],inactive
CN(Cc1cnc2nc(N)nc(N)c2n1)c1ccc(C(=O)N[C@@H](CCC(=O)O)C(=O)O)cc1,outcome,[1],inactive
same,outcome,[2],inactive
same,outcome,[3],inactive
same,outcome,[4],inactive
same,outcome,[5],inactive
same,outcome,[6],inactive
same,outcome,[7],inactive
same,outcome,[8],inactive
same,outcome,[9],inactive
same,outcome,[10],inactive
O=C1c2ccc(O)c(O)c2C(=O)c2c(O)ccc(O)c21,outcome,[1],inactive
same,outcome,[2],inactive
same,outcome,[3],inactive
same,outcome,[4],inactive
same,outcome,[5],inactive
same,outcome,[6],inactive
same,outcome,[7],inactive
same,outcome,[8],inactive
same,outcome,[9],inactive
same,outcome,[10],inactive
COCN(COC)c1nc(N(COC)COC)nc(N(COC)COC)n1,outcome,[1],inactive
same,outcome,[2],inactive
same,outcome,[3],inactive
same,outcome,[4],inactive
same,outcome,[5],inactive
same,outcome,[6],inactive
same,outcome,[7],inactive
same,outcome,[8],inactive
same,outcome,[9],inactive
same,outcome,[10],inactive
C=CC(=C)CC/C=C(\C)CCC=C(C)C,outcome,[1],inactive
same,outcome,[2],inactive
same,outcome,[3],inactive
same,outcome,[4],inactive
same,outcome,[5],inactive
same,outcome,[6],inactive
same,outcome,[7],inactive
same,outcome,[8],inactive
same,outcome,[9],inactive
same,outcome,[10],inactive
O=C(CCCN1CCC(O)(c2ccc(Cl)cc2)CC1)c1ccc(F)cc1,outcome,[1],inactive
same,outcome,[2],inactive
same,outcome,[3],inactive
same,outcome,[4],inactive
same,outcome,[5],inactive
same,outcome,[6],inactive
same,outcome,[7],inactive
same,outcome,[8],inactive
same,outcome,[9],inactive
same,outcome,[10],inactive
CCCCc1oc2ccccc2c1C(=O)c1cc(I)c(OCCN(CC)CC)c(I)c1,AC50,[1],9.35 µM (active)
same,AC50,[2],10.2 µM (active)
same,AC50,[3],9.45 µM (active)
same,AC50,[4],8.94 µM (active)
same,AC50,[5],4.81 µM (active)
same,AC50,[6],22.8 µM (active)
same,AC50,[7],8.36 µM (active)
same,AC50,[8],9.02 µM (active)
same,AC50,[9],9.69 µM (active)
same,AC50,[10],8.7 µM (active)
CCOC(=O)CN[C@@H](C(=O)N1CC[C@H]1C(=O)NCc1ccc(/C(N)=N/O)cc1)C1CCCCC1,outcome,[1],inactive
same,outcome,[2],inactive
same,outcome,[3],inactive
same,outcome,[4],inactive
same,outcome,[5],inactive
same,outcome,[6],inactive
same,outcome,[7],inactive
same,outcome,[8],inactive
same,outcome,[9],inactive
same,outcome,[10],inactive
COC1=CC(=O)C[C@@H](C)[C@]12Oc1c(Cl)c(OC)cc(OC)c1C2=O,outcome,[1],inactive
same,outcome,[2],inactive
same,outcome,[3],inactive
same,outcome,[4],inactive
same,AC50,[5],0.497 µM (active)
same,outcome,[6],inactive
same,outcome,[7],inactive
same,outcome,[8],inactive
same,AC50,[9],1.98 µM (active)
same,outcome,[10],inactive
O=C(O)CCC(F)(F)C(F)(F)C(F)(F)C(F)(F)C(F)(F)C(F)(F)F,outcome,[1],inactive
same,outcome,[2],inactive
same,outcome,[3],inactive
same,outcome,[4],inactive
same,outcome,[5],inactive
same,outcome,[6],inactive
same,outcome,[7],inactive
same,outcome,[8],inactive
same,outcome,[9],inactive
same,outcome,[10],inactive
CN(C)c1ccc(C(=C2C=CC(=[N+](C)C)C=C2)c2ccccc2)cc1,AC50,[1],0.0082 µM (active)
same,AC50,[2],0.0509 µM (active)
same,AC50,[3],0.765 µM (active)
same,AC50,[4],0.0134 µM (active)
same,AC50,[5],0.0185 µM (active)
same,AC50,[6],0.516 µM (active)
same,AC50,[7],0.39 µM (active)
same,AC50,[8],0.318 µM (active)
same,AC50,[9],0.359 µM (active)
same,AC50,[10],0.795 µM (active)
